# PubChem BioAssay (NCATS)
# Inconclusive results are not listed. A call without a number means that no potency is given here. Calls of active or inactive are those of the source. The call rests on the fitted dose curve; in most records, active means well fitted cell-killing curve with a large enough effect; inconclusive means small, poorly fitted or top-dose-only effect, or effect the other way; inactive means no such curve, though single readings can be large or run the other way.
# Assay: Quantitative High-Throughput drug screen in 47 multiple myeloma cell lines against the NCATS MIPE library collection: PCM6_Riken cell viability assay (AID 1919870)
# Settings: CellTiter-Glo ATP, 48 h; series mostly up to 45.8 µM
# In short: (§1)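 Myeloma cells (500/well) treated with MIPE 4.0 compounds for 48 h at 37 °C, 5% CO2. Viability read as ATP via CellTiter-Glo luminescence after 5 min at RT; DMSO-only wells = 100%, media-only = 0% viability.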
# Further: nearly all actives have a fitted effect of over 30% in size.
# Potency means the concentration at half of the fitted maximal effect.
row,Compound,Potency
1,CCOC(=O)c1c(CSc2ccccc2)n(C)c2cc(Br)c(O)c(CN(C)C)c12,16.6 µM (active)
2,O=C(O)c1nc(=O)[nH]c(=O)[nH]1,inactive
3,Oc1ccc(C=Cc2cc(O)cc(O)c2)cc1,inactive
4,Cc1ccc(C(=O)N(CCCN)[C@@H](c2nc3cc(Cl)ccc3c(=O)n2Cc2ccccc2)C(C)C)cc1,5.26 µM (active)
5,Clc1ccc(COC(Cn2ccnc2)c2ccc(Cl)cc2Cl)c(Cl)c1 (configuration not stated),20.9 µM (active)
6,CCOC(=O)N1c2ccc(C(F)(F)F)cc2[C@@H](N(Cc2cc(C(F)(F)F)cc(C(F)(F)F)c2)C(=O)OC)C[C@H]1CC,inactive
7,COc1cc2c(cc1OC)CC(=O)N(CCCN(C)C[C@H]1Cc3cc(OC)c(OC)cc31)CC2,inactive
8,Cc1ccc(C(=O)N(CCCN)[C@@H](c2oc3cc(Cl)ccc3c(=O)c2Cc2ccccc2)C(C)C)cc1,9.35 µM (active)
9,C=C1c2cccc(O)c2C(O)=C2C(=O)[C@@]3(O)C(O)=C(C(N)=O)C(=O)[C@@H](N(C)C)[C@@H]3[C@@H](O)[C@H]12,16.6 µM (active)
10,C[C@@H]1CCO[C@H]2Cn3cc(C(=O)NCc4ccc(F)cc4F)c(=O)c(O)c3C(=O)N12,23.5 µM (active)
11,CCCCC(C)(C)[C@H](O)C=C[C@H]1[C@H](O)CC(=O)[C@H]1CC=CCCCC(=O)O,26.4 µM (active)
12,C[C@@H](O)[C@H]1C(=O)N2C(C(=O)OCOC(=O)C(C)(C)C)=C(SC3CN(C4=NCCS4)C3)[C@H](C)[C@H]12,23.5 µM (active)
13,CO[C@H]1O[C@@H]2O[C@@]3(C)CC[C@@H]4[C@@H](C)CC[C@@H]([C@H]1C)[C@@]24OO3,inactive
14,CN(C)CCCNC(=O)c1ccc(-c2cc(O)c3ncccc3c2)cc1,inactive
15,CCCCc1ccc(NS(=O)(=O)c2ccc(C)c(C(=O)N3CCN(c4cccc(C)c4C)CC3)c2)cc1,26.4 µM (active)

# Assay: Quantitative High-Throughput drug screen in 47 multiple myeloma cell lines against the NCATS MIPE library collection: RPMI8226_ATCC cell viability assay (AID 1919871)
# Settings: RPMI8226 myeloma viability, CellTiter-Glo ATP luminescence, 48 h; series mostly up to 45.8 µM
# In short: as §1
row,Compound,Potency
1,CCOC(=O)c1c(CSc2ccccc2)n(C)c2cc(Br)c(O)c(CN(C)C)c12,11.8 µM (active)
2,O=C(O)c1nc(=O)[nH]c(=O)[nH]1,10.2 µM (active)
3,Oc1ccc(C=Cc2cc(O)cc(O)c2)cc1,18.7 µM (active)
4,COc1ccc(-c2ccc3ncc4c(c3c2)n(-c2ccc(N3CCNCC3)c(C(F)(F)F)c2)c(=O)n4C)cn1,0.332 µM (active)
5,CCNC(=O)[C@H]1O[C@@H](n2cnc3c(N)nc(NCCc4ccc(CCC(=O)O)cc4)nc32)[C@H](O)[C@H]1O,inactive
6,CCOC(=O)N1c2ccc(C(F)(F)F)cc2[C@@H](N(Cc2cc(C(F)(F)F)cc(C(F)(F)F)c2)C(=O)OC)C[C@H]1CC,9.35 µM (active)
7,CN(C)c1nc(Cc2ccc(NC(=O)c3ccc(C(F)(F)F)cc3)cc2)nc(N(C)C)c1CC(=O)O,6.62 µM (active)
8,COc1cc2c(cc1OC)CC(=O)N(CCCN(C)C[C@H]1Cc3cc(OC)c(OC)cc31)CC2,11.8 µM (active)
9,CC1(COc2ccc3c(c2)ncn3-c2ccc3cccc(N4CCC(N)CC4)c3n2)COC1,20.9 µM (active)
10,CCCCC(C)(C)[C@H](O)C=C[C@H]1[C@H](O)CC(=O)[C@H]1CC=CCCCC(=O)O,8.33 µM (active)
11,C[C@@H](O)[C@H]1C(=O)N2C(C(=O)OCOC(=O)C(C)(C)C)=C(SC3CN(C4=NCCS4)C3)[C@H](C)[C@H]12,inactive
12,CN1c2ccccc2C(=O)N2CCc3c([nH]c4ccccc34)C21 (configuration not stated),inactive
13,CNC(=O)c1cc(COc2nnc(Nc3ccc(Cl)cc3)c3ccoc23)ccn1,20.9 µM (active)
14,CCCCn1c(=O)n(Cc2ccccc2F)c(=O)c2[nH]c(Cc3ccc(NC(C)=O)cc3)nc21,inactive
15,CN(C)CCCNC(=O)c1ccc(-c2cc(O)c3ncccc3c2)cc1,18.7 µM (active)
16,CCCCOCCOc1nc(-c2ccc(C(=O)O)c(F)c2)sc1C,10.5 µM (active)

# Assay: Quantitative High-Throughput drug screen in 47 multiple myeloma cell lines against the NCATS MIPE library collection: OPM2_DSMZ cell viability assay (AID 1919872)
# Settings: OPM2 myeloma viability, CellTiter-Glo ATP luminescence, 48 h; series mostly up to 45.8 µM
# In short: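 CellTiter-Glo ATP luminescence gave viability after 48 h compound treatment at 37C of 500 multiple myeloma cells per well. Normalisation used DMSO-only wells as 100% and media-only wells as 0% viability; primary qHTS of approved and investigational drugs.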
row,Compound,Potency
1,O=C(O)c1nc(=O)[nH]c(=O)[nH]1,inactive
2,Oc1ccc(C=Cc2cc(O)cc(O)c2)cc1,inactive
3,Cc1ccc(C(=O)N(CCCN)[C@@H](c2nc3cc(Cl)ccc3c(=O)n2Cc2ccccc2)C(C)C)cc1,inactive
4,Cc1nc2c([nH]1)CCN(C(=O)c1ccc(NC(=O)c3ccccc3-c3ccccc3)cc1)c1ccccc1-2,inactive
5,CC1=C[C@@H]2[C@@H]([C@@H](O)C[C@@]3(C)[C@H]2C[C@@H](C)[C@]3(O)C(=O)CO)[C@@]2(C)Cc3cnn(-c4ccccc4)c3C=C12,20.9 µM (active)
6,O=c1[nH]c(=O)n([C@H]2C[C@@H](O)[C@@H](CO)O2)cc1C(F)(F)F,inactive
7,CCOC(=O)N1c2ccc(C(F)(F)F)cc2[C@@H](N(Cc2cc(C(F)(F)F)cc(C(F)(F)F)c2)C(=O)OC)C[C@H]1CC,9.35 µM (active)
8,COc1ccc(CCC(=O)Nc2nc3ccc(Cl)cc3s2)cc1OC,inactive
9,COc1cc2c(cc1OC)CC(=O)N(CCCN(C)C[C@H]1Cc3cc(OC)c(OC)cc31)CC2,inactive
10,Nc1ccc(-c2ccc3ncc4ccc(=O)n(-c5cccc(C(F)(F)F)c5)c4c3c2)cn1,0.0059 µM (active)
11,CC1(COc2ccc3c(c2)ncn3-c2ccc3cccc(N4CCC(N)CC4)c3n2)COC1,0.743 µM (active)
12,Cc1ccc(C(=O)N(CCCN)[C@@H](c2oc3cc(Cl)ccc3c(=O)c2Cc2ccccc2)C(C)C)cc1,inactive
13,C[C@@H]1CCO[C@H]2Cn3cc(C(=O)NCc4ccc(F)cc4F)c(=O)c(O)c3C(=O)N12,inactive
14,C[C@@H](O)[C@H]1C(=O)N2C(C(=O)OCOC(=O)C(C)(C)C)=C(SC3CN(C4=NCCS4)C3)[C@H](C)[C@H]12,inactive
15,CN1c2ccccc2C(=O)N2CCc3c([nH]c4ccccc34)C21 (configuration not stated),inactive
16,COc1ccnc(CS(=O)c2nc3ccc(OC(F)F)cc3[nH]2)c1OC (configuration not stated),inactive
17,CO[C@H]1O[C@@H]2O[C@@]3(C)CC[C@@H]4[C@@H](C)CC[C@@H]([C@H]1C)[C@@]24OO3,inactive
18,CC1(C)CC(=O)c2c(C(F)(F)F)nn(-c3ccc(C(N)=O)c(NC4CCC(O)CC4)c3)c2C1 (configuration not stated),0.166 µM (active)
19,Cn1c(=O)c(Oc2ccc(F)cc2F)cc2cnc(NC3CCOCC3)nc21,inactive
20,CCCCn1c(=O)n(Cc2ccccc2F)c(=O)c2[nH]c(Cc3ccc(NC(C)=O)cc3)nc21,inactive
21,CCCCOCCOc1nc(-c2ccc(C(=O)O)c(F)c2)sc1C,inactive
